Reference: PubChem BioAssay (Tox21)
Results filed as inconclusive are left out. Entries that show only a call come without a potency. The source holds several records for some structures; these can differ, active in one and inactive in another. Activity calls are given as the source filed them. Unless noted, calls come from the whole dose curve; as a rule, active = well fitted curve in the direction sought with a large enough effect in the repeat runs; inconclusive = weak or mixed curves; inactive = no such curve, though single readings can be large; an effect the other way counts as inactive or inconclusive.

Assays:
[1] = qHTS assay to identify small molecule antagonists of the thyroid receptor (TR) signaling pathway (AID 743065); note: series mostly up to about 70 µM; nearly all actives have a fitted effect of over 55% in size
Summary of the method: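 GH3.TRE-Luc rat pituitary cells (two TREs driving luciferase) were dosed with compound, then stimulated with 1 nM T3 (final) for 23.5 h at 37 C. ONE-Glo luminescence was the read-out, with CellTiter-Fluor fluorescence as the cytotoxicity counter-screen.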

[2] = system: thyroid hormone receptor (rat, GH3 cells); test: qHTS assay to identify small molecule agonists of the thyroid receptor (TR) signaling pathway (AID 743066; calls by dose curve)
[3] = molecular target: Estrogen receptor (Homo sapiens) (UniProt P03372); test: qHTS assay to identify small molecule antagonists of the estrogen receptor alpha (ER-alpha) signaling pathway (AID 743069; active = well fitted curve in the direction sought with a large enough effect in the signal ratio in the repeat runs, not every such curve was filed as active; the % refers to the signal ratio)
Estrogen receptor (Homo sapiens), sequence (P03372 whole entry, looked up): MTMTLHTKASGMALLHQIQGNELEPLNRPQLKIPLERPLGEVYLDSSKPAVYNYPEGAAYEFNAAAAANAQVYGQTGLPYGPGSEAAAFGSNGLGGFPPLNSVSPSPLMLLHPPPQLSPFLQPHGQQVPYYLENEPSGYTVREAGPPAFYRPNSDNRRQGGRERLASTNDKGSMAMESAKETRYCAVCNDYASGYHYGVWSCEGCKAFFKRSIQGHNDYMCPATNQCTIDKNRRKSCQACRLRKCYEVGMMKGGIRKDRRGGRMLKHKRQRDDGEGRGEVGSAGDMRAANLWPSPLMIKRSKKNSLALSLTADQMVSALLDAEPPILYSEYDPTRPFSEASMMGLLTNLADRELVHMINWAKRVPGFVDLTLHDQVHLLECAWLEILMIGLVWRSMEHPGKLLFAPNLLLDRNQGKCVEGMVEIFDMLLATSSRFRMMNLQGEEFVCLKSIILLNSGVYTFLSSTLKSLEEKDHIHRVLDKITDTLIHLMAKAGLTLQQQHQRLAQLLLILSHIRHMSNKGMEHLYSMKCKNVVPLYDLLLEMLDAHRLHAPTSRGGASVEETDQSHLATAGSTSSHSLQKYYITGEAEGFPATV
Summary of the method: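 Reporter cells (ER-alpha-bla, HEK293 background) are conditioned overnight in stripped-serum medium (2% charcoal-stripped FBS). Compound and 17beta-estradiol exposure runs 18 hr at 37C, 5% CO2.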

[4] = qHTS assay to identify small molecule antagonists of the estrogen receptor alpha (ER-alpha) signaling pathway - cell viability counter screen (AID 743074; calls by dose curve;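 note: HEK293 cells carrying ER-alpha-UAS-bla reporter stimulated with 17beta-estradiol; nearly all actives have a fitted effect of over 45% in size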)
[5] = molecular target: Estrogen receptor (Homo sapiens) (UniProt P03372); test: qHTS assay to identify small molecule agonists of the estrogen receptor alpha (ER-alpha) signaling pathway (AID 743075; calls by dose curve;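 note: HEK293 GripTite cells with ER-alpha and UAS-driven beta-lactamase reporter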)
[6] = molecular target: Estrogen receptor (Homo sapiens) (UniProt P03372); test: qHTS assay to identify small molecule agonists of the estrogen receptor alpha (ER-alpha) signaling pathway using the BG1 cell line (AID 743079); note: nearly all actives have a fitted effect of over 20% in size; note: potency is the fitted concentration of half-maximal effect
[7] = qHTS assay to identify small molecule antagonists of the estrogen receptor alpha (ER-alpha) signaling pathway using the BG1 cell line (AID 743080; calls by dose curve;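 note: BG1 cells stimulated with 17beta-estradiol alongside compound; series mostly up to about 70 µM; nearly all actives have a fitted effect of over 25% in size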)
Summary of the method: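 BG1-Luc-4E2 cells (endogenous full-length ER-alpha, 4xERE luciferase) hormone-starved 5 days in charcoal-stripped FBS, plated 4,000/well for 24 h, then compound plus 17beta-estradiol for 21.5 h at 37 C; ONE-Glo luminescence read.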

[8] = qHTS assay to identify small molecule antagonists of the estrogen receptor alpha (ER-alpha) signaling pathway using the BG1 cell line - cell viability counter screen (AID 743081);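 note: compound given together with 17beta-estradiol as the ER stimulus; series mostly up to about 70 µM; nearly all actives have a fitted effect of over 45% in size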
[9] = qHTS assay to identify aromatase inhibitors - cell viability counter screen (AID 743084);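 note: cells stimulated with testosterone during compound exposure; nearly all actives have a fitted effect of over 55% in size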
[10] = molecular target: Peroxisome proliferator-activated receptor gamma (Homo sapiens) (UniProt P37231); test: qHTS assay to identify small molecule agonists of the peroxisome proliferator-activated receptor gamma (PPARg) signaling pathway (AID 743094; active = well fitted activation curve with a large enough effect in the signal ratio in the repeat runs, not every such curve was filed as active; the % refers to the signal ratio)
Peroxisome proliferator-activated receptor gamma (Homo sapiens), sequence (P37231 whole entry, looked up): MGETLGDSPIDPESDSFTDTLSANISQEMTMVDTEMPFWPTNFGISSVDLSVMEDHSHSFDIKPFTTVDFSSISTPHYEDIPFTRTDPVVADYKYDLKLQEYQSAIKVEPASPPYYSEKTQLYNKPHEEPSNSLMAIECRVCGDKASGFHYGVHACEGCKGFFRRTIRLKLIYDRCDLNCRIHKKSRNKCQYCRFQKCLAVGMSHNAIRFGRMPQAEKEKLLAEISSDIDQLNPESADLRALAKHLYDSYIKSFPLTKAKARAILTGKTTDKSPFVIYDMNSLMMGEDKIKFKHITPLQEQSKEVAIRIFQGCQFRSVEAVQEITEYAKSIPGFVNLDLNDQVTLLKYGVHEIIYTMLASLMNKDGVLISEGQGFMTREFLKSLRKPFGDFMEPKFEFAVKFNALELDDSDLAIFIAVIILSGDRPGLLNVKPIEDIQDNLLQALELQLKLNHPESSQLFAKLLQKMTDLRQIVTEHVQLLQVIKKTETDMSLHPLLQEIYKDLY
Summary of the method: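 Beta-lactamase FRET fluorescence was the read-out after a 1 h room-temperature substrate step, following 17 h compound treatment at 37C of HEK293H cells expressing a UAS-driven bla reporter responsive to PPARg.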

[11] = qHTS assay for small molecule activators of the heat shock response signaling pathway - cell viability counter screen (AID 743209); note: nearly all actives have a fitted effect of over 50% in size; note: potency is the fitted concentration of half-maximal effect
Summary of the method: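 Luminescence from CellTiter-Glo, added after the beta-lactamase FRET read, gave the viability signal. Cells were HSE-bla HeLa treated with DMSO-dissolved compounds for 5 h at 37 C following overnight plating.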

[12] = qHTS assay for small molecule activators of the heat shock response signaling pathway (AID 743210; active = well fitted activation curve with a large enough effect in the signal ratio in the repeat runs, with a control signal flat, not every such curve was filed as active; the % refers to the signal ratio;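 note: HeLa cells with beta-lactamase reporter driven by heat shock elements; series mostly up to about 63 µM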)
Summary of the method: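 Quantitative high-throughput format using an engineered HeLa line in which heat shock response elements drive beta-lactamase; after 5 h with compound, cells received a B/G FRET substrate and fluorescence was read.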

[13] = qHTS assay to identify small molecule agonists of the peroxisome proliferator-activated receptor delta (PPARd) signaling pathway - cell viability counter screen (AID 743211); note: nearly all actives have a fitted effect of over 55% in size
Summary of the method: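 In the same wells used for beta-lactamase reporter measurement, cytotoxicity is scored by CellTiter-Glo. HEK293H PPARd-bla cells receive compound for 17 h at 37C following a 5 h settling period.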

Aromatase (Homo sapiens) = Aromatase (Homo sapiens) (UniProt P11511); test: qHTS assay to identify aromatase inhibitors (AID 743083); note: series mostly up to about 70 µM; nearly all actives have a fitted effect of over 55% in size
Aromatase (Homo sapiens), sequence (P11511 whole entry, looked up): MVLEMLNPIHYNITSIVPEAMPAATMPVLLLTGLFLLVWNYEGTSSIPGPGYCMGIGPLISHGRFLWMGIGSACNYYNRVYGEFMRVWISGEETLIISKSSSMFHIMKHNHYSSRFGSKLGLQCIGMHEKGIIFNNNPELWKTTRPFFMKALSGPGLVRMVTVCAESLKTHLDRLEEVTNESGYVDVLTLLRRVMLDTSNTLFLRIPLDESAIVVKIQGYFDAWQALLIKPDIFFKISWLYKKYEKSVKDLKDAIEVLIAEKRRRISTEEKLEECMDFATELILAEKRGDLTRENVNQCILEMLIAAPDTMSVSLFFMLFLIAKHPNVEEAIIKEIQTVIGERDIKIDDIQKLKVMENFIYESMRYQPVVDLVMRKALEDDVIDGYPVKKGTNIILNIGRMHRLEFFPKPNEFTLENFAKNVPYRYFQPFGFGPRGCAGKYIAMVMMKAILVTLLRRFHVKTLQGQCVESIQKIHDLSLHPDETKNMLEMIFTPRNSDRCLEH

[14] = qHTS assay to identify small molecule that activate the aryl hydrocarbon receptor (AhR) signaling pathway - cell viability counter screen (AID 743086);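 note: HepG2 liver cells carrying the AhR DRE luciferase reporter; series mostly up to about 70 µM; nearly all actives have a fitted effect of over 45% in size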
Summary of the method: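 HepG2-AhR-luc (HG2L7.5c1) cells, 4000/well, treated 24 h at 37 C with compound; viability measured as CellTiter-Fluor fluorescence after 30 min in the same wells as the luciferase read.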

[15] = molecular target: Peroxisome proliferator-activated receptor gamma (Homo sapiens) (UniProt P37231); test: qHTS assay to identify small molecule antagonists of the peroxisome proliferator-activated receptor gamma (PPARg) signaling pathway (AID 743191; calls by dose curve; note: series mostly up to about 63 µM; nearly all actives have a fitted effect of over 30% in size)
Summary of the method: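 GeneBLAzer PPARg UAS-bla HEK293H cells, 5 h post-plating, exposed to compounds 17 h at 37C. LiveBLAzer B/G FRET substrate added for 1 h at room temperature; beta-lactamase reporter read by fluorescence intensity.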

[16] = qHTS assay to identify small molecule antagonists of the peroxisome proliferator-activated receptor gamma (PPARg) signaling pathway - cell viability counter screen (AID 743194); note: nearly all actives have a fitted effect of over 55% in size
Summary of the method: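 Cytotoxicity counter screen in PPARg-bla HEK293H cells, same wells as reporter assay. Compounds plus 50 nM rosiglitazone (final) for 17 h at 37 C, then viability read by CellTiter-Glo luminescence.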

[17] = qHTS assay for small molecule agonists of the antioxidant response element (ARE) signaling pathway - cell viability counter screen (AID 743203; calls by dose curve; note: nearly all actives have a fitted effect of over 55% in size)
Summary of the method: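 HepG2 cells carrying ARE-driven beta-lactamase; 2,000 cells/well; 5 hrs plating; compound pinned from DMSO; 16 hrs 37C/5% CO2; CellTiter-Glo added; 30 min RT; luminescence.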

[18] = qHTS assay for small molecule agonists of the antioxidant response element (ARE) signaling pathway (AID 743202; active = well fitted activation curve with a large enough effect in the signal ratio in the repeat runs, not every such curve was filed as active; the % refers to the signal ratio)
Summary of the method: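 Agonist mode reporter screen: HepG2 cells with ARE-controlled beta-lactamase are incubated with test compounds for 16 h at 37 C, and beta-lactamase activity is measured as fluorescence of cleaved B/G FRET substrate.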

[19] = molecular target: Aryl hydrocarbon receptor (Homo sapiens) (UniProt P35869); test: qHTS assay to identify small molecule that activate the aryl hydrocarbon receptor (AhR) signaling pathway (AID 743085);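 note: HG2L7.5c1 human HepG2 liver cells with stably integrated DRE-driven firefly reporter; series mostly up to about 70 µM; nearly all actives have a fitted effect of over 15% in size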
Aryl hydrocarbon receptor (Homo sapiens), sequence (P35869 whole entry, looked up): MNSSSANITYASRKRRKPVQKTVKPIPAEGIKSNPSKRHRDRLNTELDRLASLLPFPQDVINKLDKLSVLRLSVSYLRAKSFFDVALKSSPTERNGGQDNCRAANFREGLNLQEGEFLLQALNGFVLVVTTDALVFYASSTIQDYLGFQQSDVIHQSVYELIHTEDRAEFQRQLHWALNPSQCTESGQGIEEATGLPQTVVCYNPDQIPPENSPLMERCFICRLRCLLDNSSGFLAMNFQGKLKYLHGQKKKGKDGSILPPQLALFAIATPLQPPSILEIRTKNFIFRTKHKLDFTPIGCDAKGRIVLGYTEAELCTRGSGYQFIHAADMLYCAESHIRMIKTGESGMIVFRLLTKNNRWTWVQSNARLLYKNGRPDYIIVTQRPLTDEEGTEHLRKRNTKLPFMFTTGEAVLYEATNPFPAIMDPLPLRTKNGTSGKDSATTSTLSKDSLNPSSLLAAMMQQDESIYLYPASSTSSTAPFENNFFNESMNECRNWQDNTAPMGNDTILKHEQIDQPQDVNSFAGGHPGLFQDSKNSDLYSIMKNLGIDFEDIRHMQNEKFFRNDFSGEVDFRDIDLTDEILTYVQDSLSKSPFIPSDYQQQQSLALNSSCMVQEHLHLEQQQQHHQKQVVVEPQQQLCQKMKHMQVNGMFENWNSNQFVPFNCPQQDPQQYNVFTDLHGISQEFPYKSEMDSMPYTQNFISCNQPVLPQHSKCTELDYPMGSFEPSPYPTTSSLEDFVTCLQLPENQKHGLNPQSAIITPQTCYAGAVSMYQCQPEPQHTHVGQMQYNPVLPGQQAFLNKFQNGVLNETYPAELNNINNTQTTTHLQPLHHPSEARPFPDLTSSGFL
Summary of the method: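 Stably transfected human liver carcinoma cells (HG2L7.5c1; 20 DRE-firefly luciferase) were incubated 5 h, dosed, and kept 24 h at 37C. Agonism was scored from increased luciferase luminescence.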

| SMILES | Potency [1] | outcome [2] | outcome [3] | outcome [4] | Potency [5] | Potency [6] | outcome [7] | Potency [8] | Potency [9] | Potency [10] | Potency [11] | outcome [12] | outcome [13] | outcome (Aromatase (Homo sapiens)) | Potency [14] | outcome [15] | outcome [16] | outcome [17] | Potency [18] | Potency [19] |
| --- | --- | --- | --- | --- | --- | --- | --- | --- | --- | --- | --- | --- | --- | --- | --- | --- | --- | --- | --- | --- |
| CC1=C(C(=O)O)N2C(=O)[C@@H](NC(=O)[C@H](N)c3ccccc3)[C@H]2SC1 | inactive | inactive | inactive | inactive | inactive | inactive | inactive | inactive | inactive | inactive | inactive | inactive | inactive |  |  |  |  |  |  |  |
| ONc1ccccc1 | inactive | inactive | inactive | inactive | inactive | 60.5 µM (active) |  | inactive | inactive | inactive | inactive |  | inactive | inactive | inactive | inactive | inactive | inactive |  |  |
| CCCc1ccc(O)cc1 | inactive | inactive | inactive | inactive | inactive |  | inactive | inactive | inactive | inactive | inactive | inactive | inactive | inactive | inactive | inactive |  | inactive | inactive |  |
| CC1(C)O[C@H]2CC(=O)OC[C@]23[C@H]2CC[C@@]4(C)[C@H](c5ccoc5)OC(=O)[C@H]5O[C@]54[C@]2(C)C(=O)C[C@@H]13 | inactive | inactive | inactive | inactive | inactive | 13.3 µM (active) |  |  | inactive | inactive | inactive | inactive | inactive | inactive |  |  | inactive |  | inactive | inactive |
| CC(=O)OCC(=O)Nc1cc(C#N)cc(NC(=O)COC(C)=O)c1Cl | inactive | inactive | inactive | inactive | inactive | inactive | inactive |  | inactive | inactive | inactive | inactive | inactive | inactive | inactive |  | inactive | inactive | inactive | inactive |
| CC(C)NCC(O)c1ccc2ccccc2c1 (configuration not stated) | inactive | inactive |  | inactive |  |  |  | inactive | inactive | inactive | inactive |  | inactive | inactive | inactive |  | inactive | inactive | inactive | inactive |
| C[C@]12CCC(=O)C=C1CC[C@H]1[C@@H]3CC[C@](O)(C(=O)CO)[C@@]3(C)C[C@H](O)[C@@]12F | inactive | inactive |  | inactive | inactive | 4.73 µM (active) and inactive |  | inactive | inactive | inactive | inactive | inactive | inactive | inactive | inactive |  | inactive | inactive | inactive | inactive |
| c1ccc2c(CC3=NCCN3)cccc2c1 | inactive | inactive |  | inactive |  |  | inactive | inactive | inactive | inactive | inactive | inactive | inactive | inactive | inactive | inactive | inactive | inactive | inactive |  |
| CCc1occc(=O)c1O | inactive | inactive |  | inactive | inactive | inactive | inactive | inactive | inactive | inactive | inactive | inactive | inactive | inactive |  |  |  | inactive |  | inactive |
| CC(C)CCOC(=O)c1ccccc1 | inactive | inactive |  | inactive |  |  |  | inactive | inactive | inactive | inactive | inactive | inactive | inactive | inactive |  | inactive | inactive | inactive | inactive |
| C=C(C)C1CC=C(C)C(=O)C1 (configuration not stated) | inactive | inactive |  | inactive |  |  |  | inactive | inactive | inactive | inactive | inactive | inactive | inactive | inactive |  | inactive | inactive | inactive | inactive |
| CCCC(=O)OCCC(C)CCC=C(C)C (configuration not stated) | inactive | inactive |  | inactive |  |  |  | inactive | inactive | inactive | 49 µM (active) |  | inactive | inactive | inactive |  | inactive | inactive | inactive | inactive |
| CCCCSCCCC | inactive | inactive |  | inactive |  |  |  | inactive | inactive | inactive | inactive | inactive | inactive | inactive | inactive | inactive | inactive | inactive | inactive | inactive |
| CC(=O)O[Si](C)(OC(C)=O)OC(C)=O | inactive | inactive |  | inactive |  |  |  | inactive | inactive | inactive | inactive | inactive | inactive | inactive | inactive | inactive | inactive | inactive | inactive | inactive |
